Bioassay records: PubChem, National Center for Advancing Translational Sciences (NCATS)
Hits are enriched below; roughly 21% of the tested compounds scored in any of these assays.
Shiga toxin inh: Shiga toxin inhibition | Vero cells, Shiga toxin protein synthesis inhibition reporter | inhibition, % at 38.7 µM | hit rate 9.2% among 290,000; in the data active means inhibition mostly above about 28%, no sharp cut-off; inactive means mostly below about 43%
Pf growth 96h: P. falciparum growth inhibition at 96 hours; hit rate 6.9% among 320,000; AID 504834; P. falciparum luciferase reporter growth, 96 h; Potency, µM (top dose mostly 28.7 µM), actives largely listed as inhibitors
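Two-generation exposure (96 h) targets delayed-death phenotype. Reporter parasites carrying integrated firefly luciferase, in red cells at 2% hematocrit and 0.05% parasitemia final, kept at 37 C, 5% CO2; luminescence loss indicates inhibition.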
Pf growth 48h: P. falciparum growth inhibition at 48 hours (one generation); P. falciparum luciferase growth in erythrocytes, 48 h; Potency, µM (doses to about 28.7 µM), most hits filed as inhibitors; hit rate 5.9% among 310,000
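Here the parasites carry a stable luciferase gene and grow inside erythrocytes in Albumax-based RPMI medium with compound for one erythrocytic cycle. Activity is scored as loss of luminescent signal.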
NS1 function inh: blocks influenza NS1 protein function. Potency, µM (top dose mostly 46.1 µM). hit rate 0.4% among 270,000; calls by dose curve; further: actives are rising curves; nearly all actives have a fitted effect of over 50% in size
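A cell-based growth assay was used: compounds that relieve NS1-induced slow growth of budding yeast raise OD600. Assay medium was yeast nitrogen base with ammonium sulphate and -URA supplement, pH 6.0, with 2% galactose.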
Cycloheximide cs: counter-screen hit for Shiga toxin inhibitors, cycloheximide. hit rate 12% among 300,000. AID 2314. cell reporter, cycloheximide protein synthesis inhibition counterscreen. max response, %; in the data active means max response mostly above about 13%, no sharp cut-off; inactive means mostly below about 14%; further: read at 38.3 µM for the half of the compounds with a filed dose
SARS PLP yeast: SARS-CoV PLP inhibition in yeast. S. cerevisiae expressing SARS-CoV PLpro, growth rescue. Potency, µM (top dose mostly 32.9 µM), usual class: activators. hit rate 0.19% among 330,000. AID 485353; calls by dose curve; further: nearly all actives have a fitted effect of over 55% in size
A number is an active result; . = inactive; ? = inconclusive; / = not tested or not shown. Unless noted, the call rests on the fitted dose curve; in most records, active means well fitted inhibition curve with a large enough effect; inconclusive means small, poorly fitted or top-dose-only effect, or another doubt; inactive means no such curve, though single readings can be large or run the other way.

SMILES	Shiga toxin inh	Pf growth 96h	Pf growth 48h	NS1 function inh	Cycloheximide cs	SARS PLP yeast
COc1ccc(CNC(=O)c2ccc3ccccc3n2)cc1OC	.	.	.	.	.	.
CCCCn1c(N)c(N(CCOC)C(=O)c2nn(CC)c(=O)c3ccccc23)c(=O)[nH]c1=O	/	.	.	/	/	.
NS(=O)(=O)c1ccc(CCNC(=O)CSc2nc3ccccc3c(=O)n2CCC(=O)N2CCCCC2)cc1	.	.	.	/	.	.
Cc1cccc(C)c1NC(=O)CNC(=O)Cn1nc(C)c(C)c(C#N)c1=O	/	?	?	/	/	.
O=C(CN1CCCCC1)N1CCc2ccccc21	.	.	.	.	.	.
CN(CC(=O)NC1CC1)S(=O)(=O)c1cc(Cl)ccc1Cl	.	5.22µM	4.15µM	.	.	.
CCOCCCN(Cc1ccco1)C(=O)c1cc2c(=O)[nH]c3ccc(C)cc3c2s1	.	.	/	.	.	.
O=C1CCC/C(=N/Nc2ccc(Cl)cc2)C1	67	12µM	?	/	29	.
CN(C)CCN(C)Cc1c2ccccc2c(CN(C)CCN(C)C)c2ccccc12	.	1.7µM	6.6µM	.	.	.
CN(C)c1ccc(C(=O)c2ccc(N(C)C)c(N)c2)cc1N	.	.	.	.	28	.
CCOC(=O)c1ccc(/C=C2/C=C(c3ccccc3)N(c3ccc(Cl)c(C(=O)O)c3)C2=O)cc1	.	13µM	?	.	.	.
COc1ccc(N(CC(=O)NCc2ccccn2)S(=O)(=O)c2ccccc2[N+](=O)[O-])c(OC)c1	.	.	.	.	.	.
O=C(O)c1c2c(nc3ccc(S(=O)(=O)N4CCC(C(=O)NCc5ccccc5Cl)CC4)cc13)CCCC2	.	?	.	.	.	.
Cc1onc(-c2ccc(Cl)cc2Cl)c1-c1csc(N/N=C/c2ccccc2Cl)n1	.	?	6.57µM	.	.	.
CN1C(=O)C2(c3ccccc31)N(C)CC(c1ccccc1)C21SC(=S)N(Cc2ccco2)C1=O (stereo not given)	.	14.7µM	1.31µM	.	.	.
COc1ccc(/C=C/CN2CCCC(CCC(=O)NCc3ccc(F)c(F)c3)C2)cc1 (stereo not given)	.	.	13µM	.	.	.
Cc1cc(N2CCN(C)CC2)nc2ccc(NC(=O)c3cccnc3Cl)cc12	.	.	/	.	.	.
Cc1oncc1C(=O)Nc1ccc2ccccc2c1	89.0	.	.	.	34.1	.
O=C(O)CC/C(=C\c1ccc2c(c1)OCO2)c1nc2ccccc2s1	.	.	.	.	34	.
CC12CC3CC(C)(C1)CC(Nc1nc(N4CCOCC4)nc4ccccc14)(C3)C2	.	1.3µM	1.7µM	.	.	.
COc1cc(NC(=O)c2cccc3c2C(=O)N(C2CCCCC2)C3)cc(OC)c1OC	.	?	12µM	.	.	.
Clc1cccc(-c2cc3nc4c(c(N5CCOCC5)n3n2)CCCC4)c1	.	/	?	.	22	.
COc1ccc(CC(=O)Nc2sc3c(c2C(N)=O)CCCC3)cc1	.	.	/	.	.	.
CCOc1ccc(S(=O)(=O)N2CCN(C(=O)c3ccc(C)c(S(=O)(=O)N4CCOCC4)c3)CC2)cc1	/	/	/	/	/	.
CC1CN(Cc2c(O)ccc3c2oc(=O)c2ccccc23)CC(C)O1 (stereo not given)	.	2.33µM	6.57µM	.	.	.
SMILES	Shiga toxin inh	Pf growth 96h	Pf growth 48h	NS1 function inh	Cycloheximide cs	SARS PLP yeast
Cc1cccc(CCNS(=O)(=O)c2cc3c(cc2C)NC(=O)CO3)c1	.	9.3µM	.	.	.	.
CN1CCN(C(c2ccc(C(F)(F)F)cc2)c2ccc3cccnc3c2O)CC1 (stereo not given)	.	?	?	.	.	.
CN1C(=O)C2(C(C#N)=C(N)N(c3ccc(Cl)cc3)C3=C2C(=O)CC(C)(C)C3)c2ccccc21 (stereo not given)	.	13.1µM	/	.	.	.
O=C1c2ccccc2C(=O)c2c(Nc3ccc4c5c(cccc35)C(=O)c3ccccc3-4)cccc21	/	/	/	.	/	/
Cc1ccc(CN(C(=O)N2CCN(C)CC2)S(=O)(=O)c2ccc(C)cc2)cc1	/	.	.	/	/	.
COC(=O)[C@@]12CCCCN1[C@H](c1ccc(SC3CCCCC3)cc1)[C@@H]1C(=O)N(C)C(=O)[C@@H]12	/	.	?	/	/	.
CCSc1cc(N2CC(C)OC(C)C2)nc(-c2ccccc2Cl)n1 (stereo not given)	.	/	2.08µM	?	.	.
O=C1/C(=C\c2ccc(O)c(O)c2)Oc2c1ccc(O[C@@H]1O[C@H](CO)[C@@H](O)[C@H](O)[C@H]1O)c2O	.	/	/	/	.	/
CCN(CC(=O)Nc1ccc(NC(C)=O)cc1)C(=O)c1cc(C)on1	/	.	.	/	/	.
O=C(NCCc1ccccc1)Nc1ccc2c(c1)OCO2	155.7	.	.	.	61.2	.
Cn1c(-c2ccc(F)cc2)cnc1SCC(=O)N1CCCCC1	.	.	/	.	33.4	.
Cc1nc(N=Nc2ccc(O)cc2)n[nH]1	53	.	.	.	20	.
Cc1ccc(C)c(NC(=O)NCc2ccc(Cl)cc2)c1	/	/	/	.	/	/
Clc1cc2c(nn1)Nc1ccccc1S2	.	.	.	.	11	.
CN1CCC(N(C)C(=O)/C=C/c2cn(-c3ccccc3)nc2-c2cccs2)CC1	.	?	5.9µM	/	.	.
C/C(=C\C(=O)c1ccc(C)cc1)Nc1ccc(N2CCOCC2)cc1	.	.	?	.	.	.
O=C(NCCCc1ccccc1)c1ccccc1	75.9	9.28µM	.	.	39.8	?
COC(=O)c1c(C)[nH]c(C)c1C(=O)c1ccccc1Cc1ccccc1	/	/	/	.	/	/
O=c1c2cnn(-c3ccccc3)c2ncn1Cc1ccco1	.	.	/	.	.	.
Cc1ccc[n+](CC(=O)c2cc3ccccc3oc2=O)c1	.	.	.	.	25	.
CC(C)CCNC(=O)c1cc(-c2cccs2)nc2ccccc12	.	.	/	.	.	.
CCOc1ccc(-c2[nH]ncc2-c2ccccc2)c(O)c1	.	7.38µM	?	.	.	.
O=C1CN(C(=O)COC(=O)CCC(=O)c2ccc3c(c2)OCCO3)c2ccccc2N1	.	.	.	.	19.2	.
O=C(NCCNC(=O)c1ccc(Br)o1)c1ccc(Br)o1	.	.	?	.	.	.
Cc1ccc(CNC(=O)c2ccc(N3CCC4(CC3)CC(c3cccc(Br)c3)=NO4)c(NC(=O)c3ccccc3)c2)cc1	/	?	9.3µM	/	/	.
SMILES	Shiga toxin inh	Pf growth 96h	Pf growth 48h	NS1 function inh	Cycloheximide cs	SARS PLP yeast
O=C(Nc1cccnc1Cl)c1cc(-c2ccco2)on1	83	/	/	.	41	.
CC(=O)Nc1cc(S(=O)(=O)Nc2ccccc2C)c(C)cc1C	.	.	.	.	.	.
Oc1c(C=NCc2ccccc2)sc2ccccc12	91	.	.	.	28	.
COC(=O)c1sc(NC(=O)/C=C/c2ccc(C)o2)nc1C	55.5	.	.	.	32.9	.
C(=N\Nc1nc(-c2ccccc2)cs1)/c1cccnc1	61.5	?	?	.	46.3	.
CS(=O)(=O)c1cccc(S(=O)(=O)N2CCCCCC2)c1	.	.	.	.	.	.
Cc1ccc(C(=O)Nc2ccc(C(=O)OCc3cc(=O)n4ccsc4n3)cc2)cc1	/	?	.	/	/	.
O=C(CCC(=O)N1CCN(c2ccc(O)cc2)CC1)c1cccs1	52	7.4µM	13µM	.	30	.
